Reference: the supplement of paper PMC4237247

system: HeLa; assay: percent cells in S phase; higher = more S arrest; settings: 10 µM; 20 h; hit class: G1-phase inhibitor
Method: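 HTS of 79,827 drug-like compounds at 10 uM. HeLa cells in 384-well plates were treated for 20 h, fixed, stained with Vybrant DyeCycle Green and scanned on an Acumen eX3 cytometer to give per-well cell cycle profiles (% cells in each phase). The plate Z' was 0.51. Only hits are listed: G1 hits >4 SD and S hits >5 SD from the mean.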

SMILES	percent cells in S phase [%]
C/C=C(/C)C(=O)O[C@H]1C(C)=C2[C@H]([C@@H]1OC(=O)CCCCCCC)[C@@](C)(OC(C)=O)C[C@H](OC(=O)CCC)[C@@]1(O)[C@H]2OC(=O)[C@@]1(C)O	7.22
CC(C)(C)c1cc(C=C(C#N)C#N)cc(C(C)(C)C)c1O	8.81
C[C@@H]1C[C@@H]([C@H](O)CC2CC(=O)NC(=O)C2)C(=O)[C@@H](C)C1 [Cycloheximide]	6.83
O=[N+]([O-])c1ccc(NCCO)c2ncccc12	4.86
C[C@@H]1O[C@@H](O[C@H]2C[C@@H](O)[C@]3(CO)[C@H]4[C@H](O)C[C@]5(C)[C@@H](C6=CC(=O)OC6)CC[C@]5(O)[C@@H]4CC[C@]3(O)C2)[C@H](O)[C@H](O)[C@H]1O	15
CNC1CC2OC(C)(C1OC)n1c3ccccc3c3c4c(c5c6ccccc6n2c5c31)C(=O)NC4 (centres undefined)	5.4
C[C@@]12C(=O)OC(=O)[C@]1(C)[C@H]1CC[C@@H]2O1	8.95
C/C(=C\c1ccc(Cl)cc1)[N+](=O)[O-]	4.01
CNc1ccc2oc(C[C@H]3O[C@@]4(CC[C@H]3C)O[C@H]([C@H](C)C(=O)c3ccc[nH]3)[C@H](C)C[C@H]4C)nc2c1C(=O)O	6.33
